In PubChem BioAssay (Tox21):
Results filed as inconclusive are left out. Where a call stands in place of a potency, no number is given. Active and inactive are the calls of the source. Calls follow the shape of the dose curve; as a rule, active = well fitted cell-killing curve with a large enough effect in the repeat runs; inconclusive = weak or mixed curves, or effect the other way; inactive = no such curve, though single readings can be large or run the other way.

Assay: qHTS assay to identify small molecule agonists of the estrogen receptor alpha (ER-alpha) signaling pathway in the presence of an antagonist - cell viability counter screen (AID 1259386);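 also: cells exposed to compounds for 22 h at 37 °C before the viability read; nearly all actives have a fitted effect of over 30% in size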
Settings: VM7Luc4E2 viability, CellTiter-Fluor fluorescence, 22 h; series mostly up to 92.4 µM
Description: National Center for Advancing Translational Sciences [NCATS]
NIH Chemical Genomics Center [NCGC]
U.S. Environmental Protection Agency [EPA]
National Institutes of Environmental Health Sciences [NIEHS]
National Toxicology Program [NTP]
U.S. Food and Drug Administration [FDA]
Estrogen receptor (ER), a member of nuclear hormone receptor plays an important role in development, metabolic homeostasis and reproduction. Two subtypes of ER, ER-alpha and ER-beta, have similar expression patterns with some uniqueness in both types. Endocrine disrupting chemicals (EDCs) and their interactions with steroid hormone receptors like ER causes disruption of normal endocrine function. Therefore, it is important to understand the effect of environmental chemicals in ER signaling pathway. For identifying ER agonists, VM7Luc4E2 cell line has been used in the current assay.
VM7Luc4E2 cell line (provided by Denison MS, University of California) endogenously expresses full-length ER-alpha and is stably transfected with a plasmid containing four estrogen responsive elements (ERE) upstream of a luciferase reporter gene. This current screening for measuring luciferase reporter gene activity using VM7Luc4E2 cells against Tox21 10K library collection is a confirmation study on agonist mode screening in presence of ER-antagonist (ICI-182,780) at 10.0nM final concentration. The cytotoxicity of the compounds was tested in parallel by measuring the cell viability using CellTiter-Fluor assay system (Promega, Madison, WI) in the same wells.
Tox21 Assay Protocol Summary:
VM7Luc4E2 cells were cultured in phenol red free assay medium containing 10% charcoal stripped FBS for 5 days prior to the assay. The cells were dispensed at 4,000 cells in 4uL of assay medium per well into white wall/solid-bottom 1536-well plates (Corning Life Sciences, Corning, NY) using a Multidrop Combi (Thermo Fisher Scientific Inc., Waltham, MA) dispenser. After the assay plates were incubated at 37C and 5% CO2 for 24hr, 1uL of 10.0nM (final concentration) ICI-182,780 or assay buffer was added using two separate tips of Flying Reagent Dispenser (FRD, Aurora Discovery, San Diego, CA). Then 23nL of compounds dissolved in DMSO at 15 concentrations and positive controls or DMSO only was transferred to the assay plates by a Pintool station (Wako, San Diego, CA). The assay plates were incubated at 37C and 5% CO2 for 22hr. After 21hr incubation at 37C, 1uL/well CellTiter-Fluor reagent (Promega Corporation, Madison, WI) was added to each well using FRD and after 1hr incubation at 37C and 5% CO2, the fluorescence signal was measured on ViewLux plate reader (PerkinElmer, Shelton, CT).
Potency is read from the fitted curve at half-maximal effect.

| Structure (SMILES) | Potency |
| --- | --- |
| O=C1NC(=O)c2cc([N+](=O)[O-])ccc21 | inactive |
| O=c1cc(-c2ccccc2)oc2ccc3ccccc3c12 | inactive |
| CC(C)=CCC/C(C)=C/CC/C(C)=C/CCC(=O)OC/C=C(\C)CCC=C(C)C | inactive |
| O=[N+]([O-])c1ccc(O/N=C/c2cc(Br)c(O)c(Br)c2)c([N+](=O)[O-])c1 | 27.2 µM (active) |
| C1COC1 | inactive |
| O=C(O)c1ccc(OCCCOc2ccc(C(=O)O)cc2)cc1 | inactive |
| C=COCC(C)C | inactive |
| Brc1cc2ccccc2c2ccccc12 | inactive |
| CCC(C)(C)OC | inactive |
| Nc1ccc(N=Nc2ccccc2)c(N)c1 | 26.7 µM (active) |
| C=C(C)CCCC(C)CCO (stereo not given) | inactive |
| C/C=C(/C(=C/C)c1ccc(O)cc1)c1ccc(O)cc1 | inactive |
| Cc1ccc(C(C)(C)O)cc1 | inactive |
| CCOC(=O)OC(C)OC(=O)[C@@H]1N2C(=O)[C@@H](NC(=O)[C@H](N)c3ccccc3)[C@H]2SC1(C)C (stereo not given in full) | inactive |
| Cc1cccc(N(C)C(=S)Oc2ccc3c(c2)CCC3)c1 | inactive |
| O=C1c2ccccc2C(=O)C1c1ccc(Br)cc1 | inactive |
| COc1ccc(OC(=O)N(CC(=O)O)Cc2ccc(OCCc3nc(-c4ccccc4)oc3C)cc2)cc1 | inactive |
| Cc1ccc(CO)cc1 | inactive |
| O=C(O)CCCCCCCCCCCBr | inactive |
| O=c1[nH]ncc2ccccc12 | inactive |

| Structure (SMILES) | Potency |
| --- | --- |
| C[C@@H]1CC(=O)NN=C1c1ccc(NN=C(C#N)C#N)cc1 | 26.6 µM (active) |
| CCCCCCCCC(CCCCCC)C(=O)O (stereo not given) | inactive |
| O=c1cc(-c2ccccc2)oc2cc(O)cc(O)c12 | 48.6 µM (active) |
| CCOC(=O)C1=C(C)NC(C)=C(C(=O)OC)C1c1cccc(Cl)c1Cl (stereo not given) | inactive |
| C[C@@H](O[C@H]1OCCN(Cc2n[nH]c(=O)[nH]2)[C@H]1c1ccc(F)cc1)c1cc(C(F)(F)F)cc(C(F)(F)F)c1 | inactive |
| CC(=O)[C@H]1[C@H](C#N)C[C@H]2[C@@H]3CC=C4C[C@@H](O)CC[C@]4(C)[C@H]3CC[C@@]21C | inactive |
| CN1C(=O)OC(C)(C)C1=O | inactive |
| CCC(=O)C1CC(C(C)C)CC=C1C (stereo not given) | inactive |
| COC(=O)CS | inactive |
| C=CC(C)(CCC=C(C)C)OC(=O)CC(C)C (stereo not given) | inactive |
| CCCCCCCCCCCCCCN(CCO)CCO | inactive |
| CC(CCC(=O)O)C(=O)O (stereo not given) | inactive |
| CN(C)CCN1C(=O)c2ccccc2N(C)c2ccccc21 | inactive |
| CC(=O)Nc1ccc(C)cc1C | inactive |
| CC(=O)c1cc2ccccc2s1 | inactive |
| Brc1cc(Br)c(Oc2cc(Br)c(Br)cc2Br)cc1Br | inactive |
| COC(=O)C1=C(C)NC(C)=C(C(=O)O[C@@H]2CCCN(Cc3ccccc3)C2)[C@@H]1c1cccc([N+](=O)[O-])c1 | inactive |
| CCCCCC[C@@H](O)C/C=C\CCCCCCCC(=O)OCC(O)CO (stereo not given in full) | inactive |
| C1C[C@@H]2[C@H]3CC[C@H](C3)[C@@H]2C1 | inactive |
| CCOc1cccc(-n2cc(C(=O)N3CCN(c4cc(C(=O)O)c5ccccc5c4)CC3)nc2-c2ccc(C)cc2)c1 | inactive |
